Test results taken from ChEMBL document CHEMBL1961873, “Compounds: GSK PKIS; Assays: Nanosyn kinase panel” (2012).

What was measured:
[1] = biological target: T1, Tyrosine-protein kinase ITK/TSK (Homo sapiens) (UniProt Q08881); conditions: at 1 µM;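 further: values are mean percent inhibition of ITK from the GSK PKIS screen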
T1 sequence (whole entry): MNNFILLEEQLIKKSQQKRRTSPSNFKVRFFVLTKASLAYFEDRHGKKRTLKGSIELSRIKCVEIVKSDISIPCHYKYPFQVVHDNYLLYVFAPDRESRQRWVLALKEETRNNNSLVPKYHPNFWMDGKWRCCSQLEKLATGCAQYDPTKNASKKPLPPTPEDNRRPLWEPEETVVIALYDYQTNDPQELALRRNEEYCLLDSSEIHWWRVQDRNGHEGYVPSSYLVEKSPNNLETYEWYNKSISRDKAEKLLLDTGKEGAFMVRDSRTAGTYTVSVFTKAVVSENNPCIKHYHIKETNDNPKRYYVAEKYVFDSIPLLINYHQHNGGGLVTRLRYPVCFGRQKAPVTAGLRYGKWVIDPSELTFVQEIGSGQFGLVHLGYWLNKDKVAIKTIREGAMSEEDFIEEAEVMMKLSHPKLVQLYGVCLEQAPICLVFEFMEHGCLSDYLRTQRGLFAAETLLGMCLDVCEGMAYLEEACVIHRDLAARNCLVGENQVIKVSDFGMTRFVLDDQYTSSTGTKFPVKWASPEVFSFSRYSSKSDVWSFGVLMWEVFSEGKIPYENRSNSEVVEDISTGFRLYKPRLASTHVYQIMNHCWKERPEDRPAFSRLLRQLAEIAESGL

[2] = biological target: Tyrosine-protein kinase JAK1 (Homo sapiens) (UniProt P23458); conditions: at 0.1 µM
[3] = biological target: Tyrosine-protein kinase JAK1 (Homo sapiens) (UniProt P23458); conditions: at 1 µM
[4] = biological target: Tyrosine-protein kinase JAK2 (Homo sapiens) (UniProt O60674); conditions: at 0.1 µM
[5] = biological target: Tyrosine-protein kinase JAK2 (Homo sapiens) (UniProt O60674); conditions: at 1 µM
[6] = biological target: T2, Tyrosine-protein kinase JAK3 (Homo sapiens) (UniProt P52333); conditions: at 0.1 µM
T2 sequence (whole entry): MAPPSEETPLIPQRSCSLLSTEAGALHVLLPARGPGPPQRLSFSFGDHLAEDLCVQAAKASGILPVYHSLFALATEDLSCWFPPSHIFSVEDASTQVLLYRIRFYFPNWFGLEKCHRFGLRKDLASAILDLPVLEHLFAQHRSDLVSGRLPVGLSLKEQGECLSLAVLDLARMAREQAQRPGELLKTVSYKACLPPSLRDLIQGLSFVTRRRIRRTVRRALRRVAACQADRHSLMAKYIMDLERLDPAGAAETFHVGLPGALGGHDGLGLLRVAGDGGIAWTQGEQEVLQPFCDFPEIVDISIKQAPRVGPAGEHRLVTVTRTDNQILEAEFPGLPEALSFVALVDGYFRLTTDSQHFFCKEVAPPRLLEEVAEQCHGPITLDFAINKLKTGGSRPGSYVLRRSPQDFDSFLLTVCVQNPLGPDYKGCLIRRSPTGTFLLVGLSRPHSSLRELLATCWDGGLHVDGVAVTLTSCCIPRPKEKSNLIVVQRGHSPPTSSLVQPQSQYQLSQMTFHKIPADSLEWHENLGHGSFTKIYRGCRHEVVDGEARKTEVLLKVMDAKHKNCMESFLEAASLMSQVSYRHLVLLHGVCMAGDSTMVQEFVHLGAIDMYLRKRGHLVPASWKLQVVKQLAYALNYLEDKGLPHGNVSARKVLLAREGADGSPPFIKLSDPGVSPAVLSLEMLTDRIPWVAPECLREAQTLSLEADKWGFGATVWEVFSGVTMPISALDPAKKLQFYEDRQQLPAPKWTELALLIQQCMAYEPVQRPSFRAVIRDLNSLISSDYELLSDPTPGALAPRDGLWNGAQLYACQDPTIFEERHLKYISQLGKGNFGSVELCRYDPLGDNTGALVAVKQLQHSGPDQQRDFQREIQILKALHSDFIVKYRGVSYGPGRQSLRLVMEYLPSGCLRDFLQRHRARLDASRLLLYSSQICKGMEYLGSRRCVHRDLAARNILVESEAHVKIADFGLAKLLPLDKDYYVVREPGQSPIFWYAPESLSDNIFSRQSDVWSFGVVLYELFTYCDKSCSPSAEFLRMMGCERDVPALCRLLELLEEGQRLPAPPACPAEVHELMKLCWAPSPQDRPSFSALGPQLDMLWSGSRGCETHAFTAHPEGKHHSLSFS

[7] = biological target: T2, Tyrosine-protein kinase JAK3 (Homo sapiens); conditions: at 1 µM
[8] = biological target: Vascular endothelial growth factor receptor 2 (Homo sapiens) (UniProt P35968); conditions: at 0.1 µM
[9] = biological target: Vascular endothelial growth factor receptor 2 (Homo sapiens) (UniProt P35968); conditions: at 1 µM
[10] = biological target: Mast/stem cell growth factor receptor Kit (Homo sapiens) (UniProt P10721); conditions: at 0.1 µM
[11] = biological target: Mast/stem cell growth factor receptor Kit (Homo sapiens) (UniProt P10721); conditions: at 1 µM
[12] = tested on: Mast/stem cell growth factor receptor Kit (Homo sapiens), P10721 [D816V]; conditions: at 0.1 µM
[13] = tested on: Mast/stem cell growth factor receptor Kit (Homo sapiens), P10721 [D816V]; conditions: at 1 µM
[14] = tested on: Mast/stem cell growth factor receptor Kit (Homo sapiens), P10721 [T670I]; conditions: at 0.1 µM
[15] = tested on: Mast/stem cell growth factor receptor Kit (Homo sapiens), P10721 [T670I]; conditions: at 1 µM
[16] = tested on: Mast/stem cell growth factor receptor Kit (Homo sapiens), P10721 [V560G]; conditions: at 0.1 µM
[17] = tested on: Mast/stem cell growth factor receptor Kit (Homo sapiens), P10721 [V560G]; conditions: at 1 µM
[18] = biological target: Tyrosine-protein kinase Lck (Homo sapiens) (UniProt P06239); conditions: at 0.1 µM
[19] = biological target: Tyrosine-protein kinase Lck (Homo sapiens) (UniProt P06239); conditions: at 1 µM
[20] = biological target: Leukocyte tyrosine kinase receptor (Homo sapiens) (UniProt P29376); conditions: at 0.1 µM
Chain of Leukocyte tyrosine kinase receptor (Homo sapiens) (P29376 whole entry): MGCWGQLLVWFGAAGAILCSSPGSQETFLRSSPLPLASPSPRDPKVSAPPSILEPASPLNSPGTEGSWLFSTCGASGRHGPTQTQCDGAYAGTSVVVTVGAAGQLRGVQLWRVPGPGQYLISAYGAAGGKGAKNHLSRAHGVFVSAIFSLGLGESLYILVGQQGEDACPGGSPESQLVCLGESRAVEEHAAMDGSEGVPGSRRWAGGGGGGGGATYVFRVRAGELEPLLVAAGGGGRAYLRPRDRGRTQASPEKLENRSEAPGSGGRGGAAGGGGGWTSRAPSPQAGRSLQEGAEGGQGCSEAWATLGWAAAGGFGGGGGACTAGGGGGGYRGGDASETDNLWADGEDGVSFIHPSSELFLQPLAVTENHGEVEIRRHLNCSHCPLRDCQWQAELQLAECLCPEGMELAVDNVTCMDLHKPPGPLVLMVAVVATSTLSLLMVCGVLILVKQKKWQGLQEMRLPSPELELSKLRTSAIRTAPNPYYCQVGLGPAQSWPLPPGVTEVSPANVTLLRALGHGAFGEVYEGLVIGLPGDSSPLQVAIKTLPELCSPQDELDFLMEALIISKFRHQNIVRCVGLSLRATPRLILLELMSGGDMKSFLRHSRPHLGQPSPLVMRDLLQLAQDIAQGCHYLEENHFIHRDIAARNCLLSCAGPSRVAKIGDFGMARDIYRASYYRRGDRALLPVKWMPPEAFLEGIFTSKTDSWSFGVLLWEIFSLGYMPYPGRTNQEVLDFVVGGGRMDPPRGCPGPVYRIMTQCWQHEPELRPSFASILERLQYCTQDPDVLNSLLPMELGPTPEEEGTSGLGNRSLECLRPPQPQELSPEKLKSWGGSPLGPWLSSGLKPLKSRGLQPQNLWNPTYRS

Chain of Mast/stem cell growth factor receptor Kit (Homo sapiens), P10721 [V560G] (P10721 whole entry V560G): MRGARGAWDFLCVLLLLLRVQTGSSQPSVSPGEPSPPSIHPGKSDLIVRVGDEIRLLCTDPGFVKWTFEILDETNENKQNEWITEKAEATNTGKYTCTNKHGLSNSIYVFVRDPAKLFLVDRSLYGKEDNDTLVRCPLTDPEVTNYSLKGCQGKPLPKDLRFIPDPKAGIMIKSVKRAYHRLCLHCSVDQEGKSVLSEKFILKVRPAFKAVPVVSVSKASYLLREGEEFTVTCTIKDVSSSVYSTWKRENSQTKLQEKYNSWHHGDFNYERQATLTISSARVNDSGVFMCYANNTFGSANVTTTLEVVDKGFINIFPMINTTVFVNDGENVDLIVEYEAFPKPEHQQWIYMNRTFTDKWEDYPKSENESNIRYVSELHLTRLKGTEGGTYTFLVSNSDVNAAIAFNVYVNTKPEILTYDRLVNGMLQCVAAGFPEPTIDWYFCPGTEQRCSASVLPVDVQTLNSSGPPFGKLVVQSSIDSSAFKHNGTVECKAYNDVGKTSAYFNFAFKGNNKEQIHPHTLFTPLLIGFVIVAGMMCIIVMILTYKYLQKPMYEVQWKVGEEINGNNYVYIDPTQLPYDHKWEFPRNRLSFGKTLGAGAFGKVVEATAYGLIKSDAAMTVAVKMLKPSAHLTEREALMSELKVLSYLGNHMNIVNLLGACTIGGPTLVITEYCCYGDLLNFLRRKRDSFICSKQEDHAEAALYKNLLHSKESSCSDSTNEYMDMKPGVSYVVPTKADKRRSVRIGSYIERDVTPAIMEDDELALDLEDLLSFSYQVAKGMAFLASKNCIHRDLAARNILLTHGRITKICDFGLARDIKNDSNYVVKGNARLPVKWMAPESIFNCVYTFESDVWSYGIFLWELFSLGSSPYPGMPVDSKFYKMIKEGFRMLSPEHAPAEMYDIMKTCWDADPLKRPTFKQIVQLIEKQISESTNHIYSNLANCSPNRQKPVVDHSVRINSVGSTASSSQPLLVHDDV
Chain of Mast/stem cell growth factor receptor Kit (Homo sapiens), P10721 [D816V] (P10721 whole entry D816V): as the sequence (P10721 whole entry V560G) above, with G560V, D816V counted along it
Chain of Tyrosine-protein kinase Lck (Homo sapiens) (P06239 2-509 limits assumed): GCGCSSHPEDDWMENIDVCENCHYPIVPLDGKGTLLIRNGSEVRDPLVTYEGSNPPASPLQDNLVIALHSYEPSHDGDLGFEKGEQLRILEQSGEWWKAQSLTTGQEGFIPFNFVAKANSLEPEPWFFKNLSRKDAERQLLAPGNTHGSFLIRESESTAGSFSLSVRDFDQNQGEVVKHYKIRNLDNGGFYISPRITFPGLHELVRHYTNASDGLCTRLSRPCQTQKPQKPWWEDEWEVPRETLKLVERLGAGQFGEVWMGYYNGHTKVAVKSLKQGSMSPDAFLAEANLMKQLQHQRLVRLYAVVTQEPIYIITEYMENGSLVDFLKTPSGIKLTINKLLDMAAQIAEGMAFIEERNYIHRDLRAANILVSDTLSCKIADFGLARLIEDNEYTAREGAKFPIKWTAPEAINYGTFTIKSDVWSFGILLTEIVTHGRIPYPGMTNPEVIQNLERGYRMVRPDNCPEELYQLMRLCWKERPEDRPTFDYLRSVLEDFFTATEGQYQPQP
Chain of Mast/stem cell growth factor receptor Kit (Homo sapiens) (P10721 whole entry): as the sequence (P10721 whole entry V560G) above, with G560V counted along it
Chain of Vascular endothelial growth factor receptor 2 (Homo sapiens) (P35968 whole entry): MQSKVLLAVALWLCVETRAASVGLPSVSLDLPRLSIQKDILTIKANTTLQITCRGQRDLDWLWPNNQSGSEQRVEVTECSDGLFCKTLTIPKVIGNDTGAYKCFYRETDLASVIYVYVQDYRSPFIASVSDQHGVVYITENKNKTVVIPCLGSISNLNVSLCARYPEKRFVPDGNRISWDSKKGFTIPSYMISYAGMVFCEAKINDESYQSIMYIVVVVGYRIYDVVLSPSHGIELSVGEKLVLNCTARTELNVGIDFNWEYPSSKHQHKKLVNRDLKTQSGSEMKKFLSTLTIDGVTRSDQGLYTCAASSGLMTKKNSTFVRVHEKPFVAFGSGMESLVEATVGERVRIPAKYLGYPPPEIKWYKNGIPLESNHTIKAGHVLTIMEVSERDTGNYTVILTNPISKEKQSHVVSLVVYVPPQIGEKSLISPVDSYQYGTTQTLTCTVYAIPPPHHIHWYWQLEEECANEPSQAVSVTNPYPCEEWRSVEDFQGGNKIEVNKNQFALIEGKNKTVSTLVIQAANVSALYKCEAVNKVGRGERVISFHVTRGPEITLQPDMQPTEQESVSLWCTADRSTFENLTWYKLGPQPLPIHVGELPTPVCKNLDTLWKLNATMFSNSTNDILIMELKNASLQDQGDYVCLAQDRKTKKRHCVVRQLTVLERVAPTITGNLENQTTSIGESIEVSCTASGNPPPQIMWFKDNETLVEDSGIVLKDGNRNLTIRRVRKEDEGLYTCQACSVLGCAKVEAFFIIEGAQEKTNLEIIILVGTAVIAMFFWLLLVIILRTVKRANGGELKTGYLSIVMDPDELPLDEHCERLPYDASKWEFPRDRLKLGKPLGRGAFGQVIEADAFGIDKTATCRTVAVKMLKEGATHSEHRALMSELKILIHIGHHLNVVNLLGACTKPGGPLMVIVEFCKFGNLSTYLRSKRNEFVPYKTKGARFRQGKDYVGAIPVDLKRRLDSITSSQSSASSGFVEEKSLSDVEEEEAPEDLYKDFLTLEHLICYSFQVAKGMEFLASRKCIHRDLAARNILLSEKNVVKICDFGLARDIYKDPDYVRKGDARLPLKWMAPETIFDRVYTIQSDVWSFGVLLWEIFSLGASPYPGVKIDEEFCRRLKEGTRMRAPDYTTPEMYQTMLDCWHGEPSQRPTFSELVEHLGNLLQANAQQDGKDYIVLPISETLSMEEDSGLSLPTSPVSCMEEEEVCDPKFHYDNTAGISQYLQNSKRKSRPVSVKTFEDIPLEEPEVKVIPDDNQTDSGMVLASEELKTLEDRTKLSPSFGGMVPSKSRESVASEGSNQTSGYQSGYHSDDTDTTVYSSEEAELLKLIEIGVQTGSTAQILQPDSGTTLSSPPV
Chain of Mast/stem cell growth factor receptor Kit (Homo sapiens), P10721 [T670I] (P10721 whole entry T670I): as the sequence (P10721 whole entry V560G) above, with G560V, T670I counted along it
Chain of Tyrosine-protein kinase JAK1 (Homo sapiens) (P23458 whole entry): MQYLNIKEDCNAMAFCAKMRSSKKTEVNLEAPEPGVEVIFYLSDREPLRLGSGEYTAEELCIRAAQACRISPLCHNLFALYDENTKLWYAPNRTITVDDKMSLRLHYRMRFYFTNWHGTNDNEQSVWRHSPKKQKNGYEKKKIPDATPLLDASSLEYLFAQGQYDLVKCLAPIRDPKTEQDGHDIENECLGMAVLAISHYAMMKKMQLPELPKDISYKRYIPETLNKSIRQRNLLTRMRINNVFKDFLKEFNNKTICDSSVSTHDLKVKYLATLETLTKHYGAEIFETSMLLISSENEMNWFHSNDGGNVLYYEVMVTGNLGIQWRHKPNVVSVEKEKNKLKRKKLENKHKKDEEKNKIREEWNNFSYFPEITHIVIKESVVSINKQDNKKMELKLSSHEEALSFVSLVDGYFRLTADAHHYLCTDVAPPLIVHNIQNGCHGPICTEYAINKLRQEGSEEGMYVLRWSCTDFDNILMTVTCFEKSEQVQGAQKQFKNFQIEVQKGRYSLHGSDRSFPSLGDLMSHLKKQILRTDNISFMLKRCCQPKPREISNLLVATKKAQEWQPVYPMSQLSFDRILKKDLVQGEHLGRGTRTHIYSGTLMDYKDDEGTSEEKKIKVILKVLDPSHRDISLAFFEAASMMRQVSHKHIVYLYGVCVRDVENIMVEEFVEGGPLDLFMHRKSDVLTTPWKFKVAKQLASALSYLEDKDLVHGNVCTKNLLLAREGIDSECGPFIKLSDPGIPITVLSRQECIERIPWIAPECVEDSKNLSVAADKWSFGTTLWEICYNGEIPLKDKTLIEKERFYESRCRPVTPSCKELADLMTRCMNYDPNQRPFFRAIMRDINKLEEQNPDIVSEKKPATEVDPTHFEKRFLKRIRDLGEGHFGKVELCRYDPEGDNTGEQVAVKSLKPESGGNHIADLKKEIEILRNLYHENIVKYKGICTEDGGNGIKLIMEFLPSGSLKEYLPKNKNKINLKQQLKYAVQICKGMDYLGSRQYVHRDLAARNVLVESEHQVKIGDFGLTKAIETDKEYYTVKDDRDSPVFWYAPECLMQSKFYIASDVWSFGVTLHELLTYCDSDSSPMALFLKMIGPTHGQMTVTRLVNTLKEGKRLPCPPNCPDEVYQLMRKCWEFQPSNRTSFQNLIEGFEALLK

Compound	inhibition [1]	inhibition [2]	inhibition [3]	inhibition [4]	inhibition [5]	inhibition [6]	inhibition [7]	inhibition [8]	inhibition [9]	inhibition [10]	inhibition [11]	inhibition [12]	inhibition [13]	inhibition [14]	inhibition [15]	inhibition [16]	inhibition [17]	inhibition [18]	inhibition [19]	inhibition [20]
Fc1ccc(-c2ncn(C3CCNCC3)c2-c2ccnc(Oc3ccc4c(c3)OCO4)n2)cc1	3.21%	3.3%	4.29%	0.42%	1.47%	-2.3%	-2.01%	9.3%	12.5%	7.99%	9.68%	4.71%	5.2%	3.24%	3.64%	-1.09%	-0.53%	3.98%	8.64%	3.89%
COc1cc2ncn(-c3cc(OCc4ccccc4C(F)(F)F)c(C(C)=O)s3)c2cc1OC	6.89%	2.15%	2.47%	1.06%	-0.01%	-2.98%	-1.59%	3.96%	7.57%	3.46%	4.53%	2.21%	1.58%	2.81%	6.12%	-1.46%	1.6%	4.22%	9.66%	2.03%
CCc1ccc(Oc2nccc(-c3c(-c4ccc(F)cc4)ncn3C3CCNCC3)n2)cc1	2.38%	4.16%	4.5%	1.64%	2.94%	-1.25%	-0.22%	5.19%	13.5%	4.71%	3.31%	4.91%	1.86%	2.54%	2.33%	-1.42%	-1.63%	3.37%	6.55%	2.71%
NC(=O)c1ccc(Oc2nccc(-c3c(-c4ccc(F)cc4)ncn3C3CCNCC3)n2)cc1	2.32%	3.88%	0.7%	2.78%	3.18%	-0.36%	-0.92%	4.96%	9.7%	7.24%	6.05%	4.42%	4.25%	1.23%	1.77%	-1.86%	0.03%	5.07%	4.88%	4.02%
COc1cc(Nc2ncc3c(C)nc(-c4cccc(C(F)(F)F)c4)n3n2)cc(OC)c1OC	13.5%	3.02%	8.95%	1.27%	11.1%	-0.52%	4.91%	4.26%	8.61%	11.1%	44.8%	4.72%	5.97%	1.57%	7.22%	-0.27%	7.67%	3.24%	20.1%	4.18%
CN(C)CCCNc1nccc(-c2c(-c3ccc(F)cc3)nn3cc(C(F)(F)F)ccc23)n1	-1.31%	0.29%	-0.9%	0.65%	3.68%	-2.83%	-1.89%	6.32%	11.3%	3.48%	2.1%	1.94%	-0.31%	0.09%	0.14%	6.47%	4.04%	-2.05%	3.17%	1.9%
O=C(Nc1n[nH]c2cc(-c3ccccc3)ccc12)C1CC1	2.12%	2.85%	7.69%	2.26%	0.77%	-1.69%	0.16%	4.79%	12.6%	3.52%	7.38%	3.94%	8.12%	4.34%	4.01%	1.4%	3.87%	2.21%	6.66%	3.88%
O=C1Nc2ccccc2/C1=C/Nc1ccc(-n2cncn2)cc1	4.51%	5.01%	29.9%	0.53%	0.69%	-1.1%	6.49%	7.9%	37.3%	21.5%	75.9%	4.37%	8.01%	8.82%	47.4%	-2.32%	10.2%	3.98%	9.02%	3.3%
Clc1ccc(CNc2nccc(-c3cnn4ncccc34)n2)cc1	1.37%	-0.37%	-0.62%	1.52%	3.6%	-0.04%	2.94%	0.99%	2.77%	5%	19.4%	0.92%	5.08%	1.59%	6.47%	3.83%	7.92%	2.31%	2.46%	0.55%
Fc1ccc(-c2nc3n(c2-c2ccncc2)CCS3)cc1	-1.9%	2.03%	4.76%	0.84%	1.07%	-4.98%	-4.14%	5.19%	8.03%	5.12%	2.15%	4.1%	1.39%	2.38%	2.22%	0.09%	-0.72%	-2.03%	1.29%	1.98%
COc1ccc2cc(-c3c(-c4ccncc4)nc(-c4ccc([S+](C)[O-])cc4C)n3C)ccc2c1 (stereo not given)	0.95%	-3.09%	4.21%	0.25%	-0.49%	0.51%	0.61%	8.24%	49%	-0.44%	4.45%	-3.23%	-3.08%	0.48%	0.67%	4.53%	-0.3%	0.43%	8.73%	0.03%
C[C@@H](Oc1cc(-n2cnc3ccc(OC4CCN(C)CC4)cc32)sc1C(N)=O)c1ccccc1Cl	-1.75%	0.47%	-0.07%	4.66%	2.46%	-5.38%	13.5%	9.62%	40.3%	5.05%	5.22%	1.72%	6.14%	1.3%	6.17%	-4.05%	-2.87%	-0.67%	4.21%	4.01%
